PubChem BioAssay AID1745849 (National Center for Advancing Translational Sciences (NCATS), 2022)
The campaign covered roughly 2,100 compounds. About 320 (15%) were called active. Roughly 52% stayed inconclusive and do not appear here. The call rests on the fitted dose curve; in most records, active means well fitted cell-killing curve with a large enough effect; inconclusive means small, poorly fitted or top-dose-only effect, or effect the other way; inactive means flat fitted curve, though single readings scatter. The list shows a part of the results. A call without a number means that no potency is given here.
Potency means the concentration at half of the fitted maximal effect.

Assay: Viability Counterscreen for CMV-Luciferase Assay of Inhibitors of ATXN expression; further: nearly all actives have a fitted effect of over 55% in size
Conditions: HEK-293 CMV-luciferase cells viability, protease fluorescence, 24 h
Method in brief: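 Dosing on CMV-luciferase HEK-293 cells for 24 hr, 37 °C. Luminescence read with SteadyGlo; cytotoxicity measured first as Gly-Phe-AFC protease fluorescence, 25 uM final substrate, 30 min.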
For `CC(C)n1c(NCc2cc(Cl)ccc2O)nc2ccccc21`, the Potency was “inactive”.
For `Cn1c(N)c(C(=O)Nc2ccc(-c3ccccc3)cc2)sc1=S`, the Potency was “inactive”.
For `CN(C)S(=O)(=O)c1cccc(N2C(=O)CC3(CCCCC3)CC2=O)c1`, the Potency was “inactive”.
In the case of `N#C/C(=N\Nc1cccc([N+](=O)[O-])c1)C(=O)c1ccc(Br)cc1`, the Potency is reported as 2.24 µM (active).
For `CN(C)C(CNC(=O)c1cccc(S(=O)(=O)N2CCN(c3ccc(F)cc3)CC2)c1)c1ccccc1` (configuration not stated), the Potency was “inactive”.
In the case of `O=C(NNC(=O)C(c1ccccc1)c1ccccc1)c1ccccn1`, the Potency is reported as 10 µM (active).
In the case of `Nc1ccn(C2OC(COP(=O)(O)O)C(O)C2O)c(=O)n1` (configuration not stated), the Potency is reported as “inactive”.
With `Cc1ccc(OCC(=O)c2cc(C)n(Cc3cccs3)c2C)c([N+](=O)[O-])n1` the Potency was “inactive”.
In the case of `O[C@@H]1[C@@H](O)C=C2CCN3Cc4cc5c(cc4[C@H]1C23)OCO5` (some centres not stated), the Potency is reported as 6.31 µM (active).
With `COc1ccc2nc(C)cc(NCc3ccc(F)cc3)c2c1` the Potency was “inactive”.
In the case of `CN(CCc1ccccc1)c1cc2c(c3c1ccn3C)C1CCC2O1` (configuration not stated), the Potency is reported as “inactive”.
For `Cc1ccc(/C=C2/SC(=S)N(CCCC(=O)Nc3cc([N+](=O)[O-])ccc3O)C2=O)cc1`, the Potency was 25.1 µM (active).
With `O=C(Nc1nnc(C2CC2)o1)c1ccc(S(=O)(=O)N2CCCc3ccccc32)cc1` the Potency was 11.2 µM (active).
In the case of `CCC(=O)NC(c1ccc(C)cc1)c1cc([N+](=O)[O-])c2cccnc2c1O` (configuration not stated), the Potency is reported as 15.8 µM (active).
For `COc1ccc(S(=O)(=O)N(C)C)cc1NC(=O)C1CCN(c2ncnc3sc(C)c(C)c23)CC1`, the Potency was “inactive”.
In the case of `COc1cccc(CC(=O)Nc2nc(-c3ccc(OC)c(OC)c3)cs2)c1`, the Potency is reported as 28.2 µM (active).
With `O=C(Nc1ccc2c(c1)CCC2)C1CCN(c2c3c(nc4ncnn24)CCC3)CC1` the Potency was “inactive”.
With `O=C(O)COc1ccc2oc3ccccc3c2c1` the Potency was “inactive”.
For `O=C(CSc1nnc(-c2ccc(Br)cc2)o1)Nc1cccc(C(=O)O)c1`, the Potency was “inactive”.
In the case of `O=C(NCC(=O)N1CC(O)CC1C(=O)N1CCCC1C(=O)OCc1ccccc1)OCc1ccccc1` (configuration not stated), the Potency is reported as “inactive”.
In the case of `Cc1ccc(C(C)C)c(OCc2ccc(C(=O)N/N=C/c3cccc(O)c3O)cc2)c1`, the Potency is reported as 3.98 µM (active).
With `CC1=C(CC[C@@H](C)CO)OC2CC3C4CCC5CC(O)CCC5(C)C4CC(=O)C3(C)C12` (some centres not stated) the Potency was “inactive”.
For `O=C(Nc1nc(-c2ccccn2)cs1)c1ccc(F)c(S(=O)(=O)N2CCOCC2)c1`, the Potency was 5.01 µM (active).
In the case of `Cc1ccc(C(=O)NNC(=O)CCCN2C(=O)/C(=C/c3ccccc3Cl)SC2=S)cc1`, the Potency is reported as “inactive”.
With `COCC(C)n1c(C)cc(C(=O)COC(=O)c2cccn2C)c1C` (configuration not stated) the Potency was “inactive”.
With `COc1cc2c(C(=O)N3CCOCC3)c(CSc3ccccc3)n(C)c2cc1Br` the Potency was “inactive”.
With `Cc1cc(/C=N/n2cnnc2)c(C)n1-c1ccc(OCc2ccc(Cl)cc2Cl)cc1` the Potency was 28.2 µM (active).
In the case of `O=C(CN1C(=O)c2ccccc2S1(=O)=O)c1ccc(O)c(O)c1`, the Potency is reported as “inactive”.
In the case of `COc1ccc(-c2csc(NC(=O)c3ccccc3NS(=O)(=O)c3ccc(F)c(F)c3)n2)cc1`, the Potency is reported as 2.24 µM (active).
With `NC(=O)C1CCN(C2=C(Cl)C(=O)c3ccccc3C2=O)CC1` the Potency was “inactive”.
In the case of `CN1CCN(c2ccc(-c3cc(NC=O)c4ncc(-c5ccc(F)c(Cl)c5)n4c3)cc2)CC1`, the Potency is reported as “inactive”.
In the case of `C=CCOC(=O)C1=C(C)NC(SCC)=C(C#N)C1c1ccc(Cl)cc1` (configuration not stated), the Potency is reported as “inactive”.
For `Cc1ccc(S(=O)(=O)c2c(N)n(CC3CCOC3)c3nc4ccccc4nc23)cc1` (configuration not stated), the Potency was “inactive”.
In the case of `CCc1nc2ccc(C(=O)N(C)Cc3ccccc3)cn2c1N(C)Cc1ccc(OC)cc1`, the Potency is reported as “inactive”.
For `O=C(CCCN1CCc2[nH]c3ccc(F)cc3c2C1)c1ccc(F)cc1`, the Potency was “inactive”.
For `Oc1ccc2ccccc2c1/C=C/c1ccc2c(Br)cc(Br)c(O)c2n1`, the Potency was “inactive”.
For `CC(C)(C)c1ccc(Oc2ccc(N)cn2)cc1`, the Potency was “inactive”.
For `Cc1c(CC(=O)NCCCC(=O)O)c(=O)oc2cc3c(cc12)CCC(C)(C)O3`, the Potency was “inactive”.
For `O=C(N/N=C\c1ccc([N+](=O)[O-])s1)c1cncc(Br)c1`, the Potency was 10 µM (active).
In the case of `Cc1cc(NCc2ccccn2)n2nc(C)c(-c3ccc(Cl)cc3)c2n1`, the Potency is reported as 20 µM (active).
With `c1ccc(COc2ncnc3c2ncn3CCCN2CCN(Cc3cccc4ccccc34)CC2)cc1` the Potency was 25.1 µM (active).
For `Nc1c(C(=O)NCc2ccccc2)c2nc3ccccc3nc2n1-c1ccc2c(c1)OCO2`, the Potency was “inactive”.
With `CCc1ccc(OCC(=O)N/N=C(\C)c2ccc(O)cc2O)cc1` the Potency was “inactive”.
For `O=C(c1cccc(Cl)c1)c1nn(-c2ccccc2)c(=O)cc1C(F)(F)F`, the Potency was 22.4 µM (active).
In the case of `CCOc1ccc(/C=N/NC(=O)C(O)c2ccccc2)c(O)c1` (configuration not stated), the Potency is reported as “inactive”.
For `CCN1CCN(CCNC(=O)c2ccc(/C=C3/Sc4ccccc4N(Cc4cccc(C)c4)C3=O)cc2)CC1`, the Potency was “inactive”.
With `O=C(Nc1ccc(NC(=O)c2ccco2)cc1)c1ccc2c(c1)OCCO2` the Potency was “inactive”.
With `Cc1ccc(-c2csc(N3CCN(c4cc5c(cc4Cl)nc(-c4ccncc4)n5CCOCCO)CC3)n2)cc1` the Potency was “inactive”.
For `Cn1ncc2c(Nc3cccc(Cl)c3)nc(Nc3cccc(Cl)c3)nc21`, the Potency was “inactive”.
In the case of `COc1cccc(/C=N/NC(=O)c2cc(-c3ccccn3)nc3ccccc23)c1O`, the Potency is reported as 2.82 µM (active).
With `CCOC(=O)C(CC)(CC)C(=O)/C=C/c1ccc(OC)cc1` the Potency was “inactive”.
With `CCCC[C@@H](CNC)NC[C@H](NCCCCC1CCCCC1)C(C)C` the Potency was 28.2 µM (active).
In the case of `COc1ccc(-c2n(CC(=O)OC3CC(C)CCC3C(C)C)c3ccccc3[n+]2C)cc1` (configuration not stated), the Potency is reported as 7.94 µM (active).
With `CCOC(=O)COc1ccc(Br)cc1/C=C/c1[nH]c(=O)[nH]c(=O)c1[N+](=O)[O-]` the Potency was “inactive”.
With `O=C(NNc1ccnc2cc(Cl)ccc12)C1CCCCC1` the Potency was “inactive”.
For `c1ccc(Nc2nc(N3CCCCC3)nc(N3CCNCC3)n2)cc1`, the Potency was “inactive”.
For `CC1(C)c2[nH]c3ccccc3c2C[C@H]2C(=O)N(Cc3ccccc3F)C(=O)N21`, the Potency was “inactive”.
In the case of `O=C(NC(=S)NCc1nc2ccccc2[nH]1)c1ccc(F)cc1`, the Potency is reported as “inactive”.
With `Cn1c(=O)c2c(nc(SCCN3CCOCC3)n2Cc2cccc3ccccc23)n(C)c1=O` the Potency was “inactive”.
With `C/C(=N\N=C(N)N)c1ccc(Cl)cc1Cl` the Potency was “inactive”.
In the case of `CN(C)CCCN(C(=O)c1ccc(S(=O)(=O)N2CCCC2)cc1)c1nc2ccc(Br)cc2s1`, the Potency is reported as 31.6 µM (active).
For `O=c1ccc2ccccc2c2ccccc12`, the Potency was 10 µM (active).
In the case of `CC1CCN(Cc2c(C(=O)N/N=C/c3cc(Cl)ccc3O)nnn2-c2nonc2N)CC1`, the Potency is reported as “inactive”.
For `NC(=O)c1cc([N+](=O)[O-])ccc1NCc1ccc(N)cc1`, the Potency was 22.4 µM (active).
In the case of `COc1ccc(-c2sc3ccc(OC)cc3c2-c2ccc(O)cc2)cc1`, the Potency is reported as “inactive”.
For `Cc1nc2ccccc2c(=O)n1/N=C/c1c(O)ccc2oc3c(c12)CCCC3`, the Potency was “inactive”.
For `CCOc1ccc(-c2c[n+]3c(n2-c2ccccc2)CCCCC3)cc1`, the Potency was “inactive”.
In the case of `COc1ccc(CC(N)c2csc(NC(=O)c3ccccc3OC)n2)cc1` (configuration not stated), the Potency is reported as “inactive”.
For `O=C(C1CC(=O)N(c2ccc3c(c2)OCCO3)C1)N1CCN(c2ccccc2)CC1` (configuration not stated), the Potency was “inactive”.
In the case of `CCOC(=O)c1c(NC(=O)C(Sc2ccccc2)c2ccccc2)sc(C(=O)N(C)C)c1C` (configuration not stated), the Potency is reported as “inactive”.
In the case of `CC1Sc2ccc(S(=O)(=O)CCC(=O)N3CCN(c4cccc(Cl)c4)CC3)cc2NC1=O` (configuration not stated), the Potency is reported as “inactive”.
In the case of `O=C(C(Br)=Cc1ccccc1)c1ccccc1`, the Potency is reported as 7.94 µM (active).
For `CC(C)=C1SC(N2CCN(c3ccc(C)c(Cl)c3)CC2)=NC1=O`, the Potency was “inactive”.
In the case of `COc1ccc(C(=O)Nn2c(SCC(=O)c3ccccc3)nc3ccccc3c2=O)cc1`, the Potency is reported as “inactive”.
For `Cc1cc(N2CCN(c3nc(-c4ccccc4)cs3)CC2)c2ccccc2n1`, the Potency was “inactive”.
With `COc1ccc(/C=N/Nc2cc(N3CCCC3)nc(N3CCCC3)n2)cc1` the Potency was 2.82 µM (active).
For `COc1cccc(OCC(=O)Nc2cc(Cl)ccc2Oc2ccccc2)c1`, the Potency was “inactive”.
For `Cc1ccc(OCC(O)Cn2c(=N)n(CCN3CCCCC3)c3ccccc32)cc1` (configuration not stated), the Potency was “inactive”.
In the case of `COc1cccc(CN2CCC2(C)C(=O)Nc2cccc3cccnc23)c1OC` (configuration not stated), the Potency is reported as “inactive”.
In the case of `O=[N+]([O-])c1ccc(/C=N/N=C/c2ccc([N+](=O)[O-])o2)o1`, the Potency is reported as 4.47 µM (active).
For `COc1ccc(N2C3=C(CC4=C2CC(C)(C)CC4=O)C(=O)CC(C)(C)C3)cc1`, the Potency was “inactive”.
For `CC(C)Cn1c(/C=N/Nc2nc3ccccc3[nH]2)nc2ccccc21`, the Potency was “inactive”.
With `Cn1c(/C=C/c2ccc(Cl)cc2)c([N+](=O)[O-])c(=O)n(C)c1=O` the Potency was 12.6 µM (active).
For `Cn1cc(SCC(=O)Nc2nc3ccccc3s2)c2ccccc21`, the Potency was “inactive”.
For `CCOC(=O)C1CCN(c2cc3c(cc2NC(=O)c2ccccc2OCC)n(C)c(=O)n3C)CC1`, the Potency was “inactive”.
In the case of `O=[N+]([O-])c1c(Nc2ccccn2)cc(Cl)c2nonc12`, the Potency is reported as 11.2 µM (active).
In the case of `CC(C)(C)S(=O)(=O)/C(C#N)=N/Nc1ccc(Cl)cc1`, the Potency is reported as 25.1 µM (active).
For `O=C(NCCc1csc(-c2cccnc2)n1)c1cccc(Cl)c1`, the Potency was “inactive”.
In the case of `Cc1cc(C)c2c(c1)/C(=C/C(=O)c1ccc(Br)s1)C(=O)N2`, the Potency is reported as 3.16 µM (active).
With `COc1ccc(-c2c[n+]3c4n2CCCCC4=C(c2ccc(Br)cc2)C3)cc1` the Potency was “inactive”.
For `O=C(CSc1nc2ncc(Cl)cc2[nH]1)Nc1cccc(F)c1`, the Potency was “inactive”.
For `S=C(Nc1ccccc1)Nc1ccc(OCc2ccc(Cl)cc2Cl)cc1`, the Potency was “inactive”.
For `COc1ccc(NC(=O)N2CCN(c3nc(-c4cccc(OC)c4)cs3)CC2)cc1`, the Potency was “inactive”.
With `Cc1ccc(C)c(CN2CCC(CNC(=O)Nc3ccc(C)c(C)c3)CC2)c1` the Potency was “inactive”.
In the case of `NNc1nc(N)c2c(n1)-c1ccccc1CC21CCCC1`, the Potency is reported as “inactive”.
In the case of `O=C(NNCc1ccccc1)c1ccccc1`, the Potency is reported as “inactive”.
In the case of `Cc1cc(C(=O)CN2C(=O)c3ccccc3S2(=O)=O)c(C)n1C(C)C`, the Potency is reported as “inactive”.
